The list is not random: actives were taken first. Their share in the collection is about 0.98%.
RTF Ca sens act – cardiac RTF calcium sensitization; hit rate 0.24% among 340,000; AID 493008; IANBD-labeled TnC RTF fluorescence at EC20 calcium; 0% EC20 calcium, 100% full calcium; activation, % at 7.2 µM; P19429+P45379;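 active = activation above the mean over all tested compounds plus 3 SD, cut at about 30% in these data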;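 note: rise in fluorescence read as greater calcium sensitivity of cardiac thin filaments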
RTF Ca sens inh – cardiac RTF calcium desensitization | inhibition, % at 7.15 µM | AID 493244 | hit rate 0.12% among 340,000 | IANBD-labeled cardiac RTF, Ca2+ fluorescence;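 active = inhibition above the mean inhibition of all tested compounds plus 3 SD, cut at about 17% in these data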;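 note: assay run at fixed EC70 calcium of 1.6 mM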
Keap1-Nrf2 PPI – disrupts human Keap1 binding to Nrf2 peptide. Q14145. Keap1 Kelch-Nrf2 peptide fluorescence polarization, 1536-well. inhibition, % at 9.4 µM. hit rate 0.15% among 340,000. AID 504523; in the data active = inhibition above about 12%;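 note: human Keap1 Kelch domain with fluorescein labeled Nrf2 9mer peptide probe; higher means more block of Keap1 binding to Nrf2 peptide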
Target sequence (Q14145 whole entry, looked up, the tested form may be a part): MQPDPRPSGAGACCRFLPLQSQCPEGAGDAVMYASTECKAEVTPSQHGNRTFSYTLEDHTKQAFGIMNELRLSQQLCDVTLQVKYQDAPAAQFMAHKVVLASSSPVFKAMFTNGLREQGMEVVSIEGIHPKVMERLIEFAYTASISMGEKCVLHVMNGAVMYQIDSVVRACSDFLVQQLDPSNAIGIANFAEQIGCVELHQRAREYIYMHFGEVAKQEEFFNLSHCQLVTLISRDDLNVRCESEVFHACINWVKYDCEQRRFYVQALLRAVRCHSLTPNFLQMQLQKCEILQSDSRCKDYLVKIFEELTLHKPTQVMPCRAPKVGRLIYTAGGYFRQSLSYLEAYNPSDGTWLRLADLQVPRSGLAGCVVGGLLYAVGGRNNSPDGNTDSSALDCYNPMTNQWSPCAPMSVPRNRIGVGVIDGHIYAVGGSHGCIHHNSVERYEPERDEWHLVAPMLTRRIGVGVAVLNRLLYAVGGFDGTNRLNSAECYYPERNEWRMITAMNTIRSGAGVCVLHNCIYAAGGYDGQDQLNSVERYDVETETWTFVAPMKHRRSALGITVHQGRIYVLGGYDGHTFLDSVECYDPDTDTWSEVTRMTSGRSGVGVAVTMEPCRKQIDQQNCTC
C-LANA FP – inhibitors of KSHV LANA C-terminal domain DNA binding; MBP-C-LANA/FAM-LBS DNA binding, fluorescence polarization; inhibition, % at 9 µM; hit rate 0.078% among 340,000; AID 504423;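 active = highest replicate inhibition at or above 60% at 9 µM, even if other replicates fall short; inactive = all replicates below 60% inhibition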
LANA-H2B inh – blocks KSHV LANA binding to histone H2A/H2B | Q9QR71 | cell-free LANA-H2A/H2B peptide, fluorescence polarization | inhibition, % (no concentration beside the values) | hit rate 0.6% among 320,000 | AID 2629; in the data active = inhibition mostly above about 10%, no sharp cut-off; inactive = mostly below about 6.7%
A number is an active result; . = inactive; / = no result given; + = active, no number.

SMILES	RTF Ca sens act	RTF Ca sens inh	Keap1-Nrf2 PPI	C-LANA FP	LANA-H2B inh
CN1C(=O)/C(=C\c2ccc(N(C)C)cc2)OC1=S	45.7	.	.	.	.
COc1ccc(NC2CCCN(C(=O)CCN3Cc4ccccc4C3=O)C2)cc1 (stereo not given)	.	.	.	.	21
CCCN1CCC(NC(=O)Nc2ccc(Br)cc2)CC1	.	.	.	.	17.7
Cc1ccccc1NC(=S)N(CCN1CCOCC1)Cc1ccccc1F	.	.	.	.	.
Cc1cc(/C=N/NC(N)=S)c(O)c(/C=N/NC(N)=S)c1	166	.	.	.	.
CC(C)C(=O)N1CCN(c2ccc(NC(=S)NC(=O)c3cc4ccccc4o3)cc2)CC1	.	.	.	.	.
CC1=C(C#N)C(=O)OC(C)(C)C1	.	.	19	.	.
COCCCNCCOCCOc1ccc(Cl)cc1C(C)(C)C	.	.	.	.	.
CCOc1ccccc1NC(=O)CCCNC(=O)c1ccc(Cl)cc1	.	.	.	.	.
Cc1cccc(NC(=S)N2CCC(C(N)=O)(N3CCCCC3)CC2)c1C	.	.	.	.	.
CC(C)C1CC(CCNCc2ccc(N(C)C)cc2)(c2ccccc2)CCO1 (stereo not given)	.	.	.	.	7.2
COC(=O)c1ccccc1NC(=S)N(Cc1ccc2c(c1)OCO2)Cc1cc2cc(OC)ccc2[nH]c1=O	.	.	.	.	.
CCN1CCc2c(sc(NC(=O)c3ccc(S(=O)(=O)N(C)c4ccccc4)cc3)c2C(=O)NC)C1	52	.	.	.	.
Cc1ccc(C)c(C(=O)CCC(=O)NCc2ccc(Cl)cc2)c1	.	.	.	.	.
O/C=c1\ccc2cccc3nc(C(F)(F)F)nc1c23	124	.	.	.	.
Cn1cc(-c2cccc(C(F)(F)F)c2)cc(C#N)c1=O	.	.	.	.	.
O=C(CC12CC3CC(CC(C3)C1)C2)NC1CC1	.	.	.	.	.
COc1cc(NC(=O)c2ccccc2)c(OC)cc1Cl	.	.	.	.	.
CCc1cc(-c2[nH]ncc2-c2ccc3c(c2)OCO3)c(O)cc1O	.	.	.	.	-8.4
Cc1nc2ncnn2c(C)c1CCC(=O)N1CC(C)CC(C)C1 (stereo not given)	.	.	.	.	.
Cc1ccc(NC(=O)c2cc(S(=O)(=O)N(C)C)ccc2N2CCCC2)cc1S(=O)(=O)N(C)C	.	.	.	.	.
Cc1cc(C)n(-c2ccc(C(=O)OCC(=O)c3ccc(Br)s3)cc2)n1	.	.	.	.	.
CC(C)(C)c1nnc(N/N=C/c2cc(Br)ccc2O)n(N)c1=O	.	.	.	.	+
CC/C(=C(/CC)c1ccc(O)cc1)c1ccc(O)cc1	.	18	/	.	.
CCN(CC)S(=O)(=O)N1CCC(C(=O)NCc2ccco2)CC1	.	.	.	.	.
SMILES	RTF Ca sens act	RTF Ca sens inh	Keap1-Nrf2 PPI	C-LANA FP	LANA-H2B inh
CC(O)c1nc2ccccc2n1CCOc1ccccc1 (stereo not given)	.	.	.	.	.
Cc1cn(CC(=O)NCCCN2CCCC2=O)c(=O)[nH]c1=O	.	.	.	.	/
O=S(=O)(NCc1cc(-c2ccccc2Cl)no1)c1ccc(Cl)cc1	.	.	.	.	.
COc1cc(-c2noc(C)c2C(=O)NCCc2cccs2)cc(OC)c1OC	.	.	.	.	.
O=C(Nc1ccc(C(=O)NC2CCCCC2)cc1)c1cccnc1	.	.	.	.	14
Cc1cc(NC(=O)COC(=O)c2nccnc2N)n(-c2ccccc2)n1	.	.	.	.	.
Cc1ccc2c(c1)C(=O)N1[C@H]3c4cc(Cl)ccc4OC[C@@H]3[C@H](c3ccccc3)[C@]1(C)C(=O)N2	.	.	.	.	.
O=C1CN(C(=O)CNCc2cccc(Cl)c2)c2ccccc2N1	.	.	.	.	.
FC(F)Sc1ccc(NC(=S)N2CCN(c3ccccn3)CC2)cc1	.	.	.	.	/
O=C1Nc2ccccc2Nc2ncccc21	.	.	.	.	15
O=c1nc(SCc2cccc(C(F)(F)F)c2)nc2ccccn12	.	.	.	.	16.9
O=C(c1ccccc1)c1ccc2c(c1)OCCOCCOCCOCCO2	.	.	.	.	.
CCNC(=S)Nc1ccc2c(c1)oc1ccccc12	.	.	.	.	.
Cc1onc(-c2c(Cl)cccc2Cl)c1C(=O)N1CCCc2ccccc21	.	.	.	.	.
CC(=O)Nc1c(NC(C)(C)C)c2ccccc2oc1=O	.	.	.	.	.
CCCN1C(=O)S/C(=C/c2ccc(N3CCOCC3)o2)C1=O	189	.	.	.	.
O=C1c2cccc3c(N4CCCCC4)ccc(c23)C(=O)N1c1ccccn1	.	.	.	.	32
Nc1ccc(-c2c3ccc(=O)cc-3oc3cc(O)ccc23)cc1C(=O)O	+	.	26	110	38
CN(C)c1ccc(/C=N/NC(N)=S)cc1[N+](=O)[O-]	.	.	.	.	25
O=C(O)CN1C(=O)/C(=C/c2ccc(N3CCCCC3)o2)SC1=S	.	.	.	.	.
CCOC(=O)N1CCN(Cc2ccccc2F)CC1	.	.	.	.	.
CC1(C)c2ccccc2N2CC(=O)N(CC(N)=O)C21C (stereo not given)	40	.	.	.	.
COCCNC(=S)NNC(=O)c1ccco1	.	.	.	.	61
S=C(Nc1ccccc1Cl)N(CCCN1CCOCC1)Cc1ccccn1	.	.	.	.	.
CN(CC(=O)Nc1cccc(F)c1)C(=O)c1cccc(S(=O)(=O)N2CCN(c3ccc(F)cc3)CC2)c1	.	.	.	.	/
SMILES	RTF Ca sens act	RTF Ca sens inh	Keap1-Nrf2 PPI	C-LANA FP	LANA-H2B inh
CCn1nc(CC(C)C)cc1C(=O)N1CCCC(Nc2ccc(OC)cc2)C1 (stereo not given)	.	.	.	.	.
Cc1ccc(N2C(=O)N(CC(=O)Nc3ccc(C)c(C)c3[N+](=O)[O-])C(=O)C2C)cc1 (stereo not given)	.	.	.	.	130
COc1ccccc1NS(=O)(=O)c1ccc(O)c(C(=O)OCC(=O)N2c3ccccc3CC2C)c1 (stereo not given)	.	.	.	.	.
O=C(/C=C/c1cc[n+](CC(=O)c2ccc3cccc4c3c2CC4)cc1)c1ccc2cccc3c2c1CC3	.	17.5	.	.	.
O=C(c1ccccc1C(=O)N1CCN(c2ccccc2)CC1)N1CCN(c2ccccc2)CC1	32	.	.	.	.
CCn1c(O)c(/C=C2\C=NN=C2c2ccccc2)sc1=S	.	.	.	.	14.6
CS(=O)(=O)NCCOc1ccc(S(=O)(=O)N2CCCc3ccccc32)cc1	.	.	.	.	.
COc1ccc(N2CCN(C(=O)C3CC(=O)N(c4ccc(C)cc4)C3)CC2)cc1 (stereo not given)	/	/	.	.	.
CN(C)N1C(N)=C(C#N)C(c2ccc3c(c2)OCO3)C2=C1CCCC2=O (stereo not given)	.	.	.	.	.
Cc1ccc(-n2nc(C)c3onc(C)c3c2=O)cc1	.	.	.	.	28
